# Hit rate of the full screen: of about 38,000 compounds, about 1,200 (3.2%) showed an effect of 50% or more. The median lay at about -58%. The sample as a whole holds a higher share of strong results than the screen did.
# System: Plasmodium falciparum
# Test: Calibr Malaria Delayed Death Assay SOP
# Assay type: functional, organism-based
# Parameters: scale not given: in the data most compounds retested in dose-response had high values
# Conditions: concentration 4.99e-06 (unit not given; other assays of the set use mol/L)
row,SMILES,Percent Effect [%]
1,CN(Cc1cncnc1)[C@@H]1CN(Cc2ccco2)C[C@@H]2CCCO[C@@H]21.O=C(O)C(F)(F)F.O=C(O)C(F)(F)F,-10.65
2,NS(=O)(=O)c1ccc(CNCC(=O)NCc2ccc(Cl)cc2Cl)cc1,-66.27
3,COCCc1nnc(NC(=O)CCCc2ccccc2)o1,-177.1
4,Cc1ncc(CNC(=O)N(CCCO)C2CCc3ccccc32)s1 (stereo unspecified),-63.88
5,O=C(c1c[nH]c2ncccc12)N(Cc1ccco1)C1CCCC1,86.68
6,CN1C(=O)CC(c2cnn(C)c2)C12CCN(C(=O)c1ccco1)CC2 (stereo unspecified),-26.83
7,O=C(O)C(F)(F)F.O=C(c1ccncc1)N1CCC2(CCCN(c3ncc(F)cn3)C2)C1 (stereo unspecified),-90.51
8,CO[C@H]1CC[C@H]2[C@H]1OCCN2Cc1ccc(F)cc1.O=C(O)C(F)(F)F,-88.16
9,O=C(NCCc1ccccn1)[C@@H]1CC[C@@H]2[C@@H](CCN2Cc2ccoc2)O1.O=C(O)C(F)(F)F.O=C(O)C(F)(F)F,-61.1
10,CCN1CCC(CNS(=O)(=O)N2CCc3ccccc3C2)C1 (stereo unspecified),54.33
11,CC(C)c1cc(NC(=O)CN2CCC(N3CCCCC3)CC2)on1,-41.68
12,CC(C)C[C@H](N)C(=O)N1CCSc2ccccc2C1.Cl,47.22
13,Cc1nc(N(C)C)nc(C)c1NS(=O)(=O)c1ccccc1Cl,-104.4
14,CCC(=O)NCC(=O)NC(Cc1ccccc1)c1sccc1C (stereo unspecified),84.56
15,CCCc1noc(CN2CCC(C(=O)Nc3cnn(CC)c3)CC2)n1,-105
16,COc1ccc(NCC(=O)NCC(=O)N2CCCC2)c(C(F)(F)F)c1,-93.16
17,CC(=O)Nc1ccc2nc(-c3nccn3C[C@@H]3CCCO3)ccc2c1,-89.17
18,Cc1cc(C)cc(CN2CCC3(CC2)CC(Nc2ncccn2)CO3)c1.O=C(O)C(F)(F)F (stereo unspecified),60.22
19,COc1ccc(C(=O)C2CCCN(Cc3cccc(F)c3)C2)c(OC)c1 (stereo unspecified),22.79
20,CC1CCCN(C(=O)CNC(=O)c2ccoc2)C1 (stereo unspecified),-96.13
21,Cc1cc(-n2cccn2)ccc1CN1CCC(O)(CN2CCCCC2)C1 (stereo unspecified),60.7
22,COc1ccccc1CC1CCCN(CCN2CCOC2=O)C1 (stereo unspecified),47.59
23,CCN(C(=O)CN1CCn2c(C)nnc2C1)C1=CCCCC1,8.289
24,C[C@@H](O)CNC(=O)c1nc(Cc2c(Cl)cccc2Cl)no1,-61.62
25,COc1ccc(CN(C)CCS(=O)(=O)c2ccc(Cl)cc2)cc1OC,-60.68
26,O=C(O)C(F)(F)F.c1ccc(CN2CCC3(CC2)CC(Nc2nccs2)CO3)nc1 (stereo unspecified),73.68

row,SMILES,Percent Effect [%]
1,Cc1ccc(CNC(=O)CN2CCN(CCO)CC2)s1,-40.21
2,N#Cc1ccc(OC[C@]23COC[C@H]2CN(Cc2ccccn2)C3)nc1,-50.77
3,CC(=O)N1CCCN(C(=O)NCc2cc[nH]n2)CC1,-10.61
4,CCN(CC)c1ccc(-c2ccc(C)c(S(N)(=O)=O)c2)nn1,-97.64
5,O=S(=O)(NCCN1CC=CC1)c1ccc(Cl)cc1,75.13
6,CC(O)(CCc1ccccc1)CNC(=O)c1cccs1 (stereo unspecified),-19.61
7,O=C(C[C@@H]1COC[C@H]2CN(Cc3cccnc3)C[C@@H]12)NCC1CC1.O=C(O)C(F)(F)F.O=C(O)C(F)(F)F,-77.98
8,CCc1cc2c(N3CCCC(c4ccn[nH]4)C3)ncnc2s1 (stereo unspecified),10.63
9,CCN1CCC2(CC1)CC(NC(=O)c1c[nH]cn1)c1ccccc1O2 (stereo unspecified),-75.27
10,O=C(O)C(F)(F)F.O=C(O)C(F)(F)F.c1cnc(N2CCOCC3(CCCN(Cc4cccs4)C3)C2)nc1 (stereo unspecified),-21.37
11,Cc1nccc(CN2CC[C@H](Oc3cccc(F)c3)[C@@](C)(O)C2)n1,-32.63
12,CC(=O)N(C)CC(=O)NCC1(c2cccc(C)c2)CCCC1,-51.91
13,CCN(CC)c1nc(C)cc(C(=O)Nc2ccc(Br)cc2)n1,-6.909
14,CCc1nccn1CCNC1CCN(c2nc3ccc(Cl)cc3s2)CC1,85.53
15,O=C1CN(S(=O)(=O)CC(F)(F)F)CC(O)CN1CCCc1ccccc1 (stereo unspecified),-64.11
16,CC(C)OCc1nn(C)c2c1CCN(CC1CC1)C2.O=C(O)C(F)(F)F,-24.03
17,COc1ccc(-c2ccc(C(=O)N3CCC[C@@H]3CO)o2)cc1,-98.07
18,Cn1ccc2c(ccn2CC(=O)Nc2ccc(Br)cc2)c1=O,-82.23
19,Cn1cccc1C(=O)N1C[C@@H](OCc2ccncc2)[C@@H]2OCCC[C@@H]21.O=C(O)C(F)(F)F,-99.03
20,COc1ccc(S(=O)(=O)NCC(c2cccn2C)N(C)C)cc1F (stereo unspecified),-0.0752
21,O=C(C1CCCCC1)N1CCC2(CCCN2CC2CC2)CC1.O=C(O)C(F)(F)F,-22.84
22,O=C(c1ccc(Cn2cccc2)cc1)N1CCN(CCO)CC1,-124.1
23,c1cnnc(N2CCCC2CNc2ncnc3ccsc23)c1 (stereo unspecified),-78.5
24,CC(C)n1c(=O)c2ccccc2n(CCN(C)C)c1=O.Cl,33.53
25,Cc1c(C)n(CC(O)CN2CCCCCC2)c2c(Cl)cccc12 (stereo unspecified),50.38
26,Cc1noc([C@@H]2C[C@@H]3CCN(c4nnc(C)s4)C[C@H]3O2)n1.O=C(O)C(F)(F)F,-44.29

row,SMILES,Percent Effect [%]
1,Cn1cc(CN2CCCN(CCCc3ccccc3)CC2)cn1,-23.65
2,CCc1nc(CN2CCCC2C(=O)NC)cs1 (stereo unspecified),-71.78
3,COCCC1(C(=O)O)CCCN(C(=O)c2cc(F)ccc2OC)C1 (stereo unspecified),-162.1
4,COCCN1CCC(CNCc2c[nH]nc2C(C)(C)C)CC1,-136.4
5,CCOc1cccc(CNC(C)c2ccc(-n3ccnc3)cc2)c1O (stereo unspecified),74.87
6,CC(C)C(=O)NCC(=O)N(C)C1CCCN(C2Cc3ccccc3C2)C1 (stereo unspecified),-100.1
7,Cc1ccc(S(=O)(=O)NCC2CNCCOC2)cc1Cl (stereo unspecified),47.92
8,O=C(NCC(=O)N1CCCC1Cc1cccc(F)c1)C1CCCC1 (stereo unspecified),-29.53
9,Cc1nc(C2CCCN(C(=O)c3cc(-c4ccccc4)[nH]n3)C2)no1 (stereo unspecified),-103.7
10,CNc1nc(C)cc(NCc2cc(C)cc3c(C)c(C)[nH]c23)n1,92.52
11,O=C(O)C(F)(F)F.O=C(O)C(F)(F)F.O=C(O)C(F)(F)F.c1cncc(CN2CCC3(COCCN(C4CCOCC4)C3)C2)c1 (stereo unspecified),-45.9
12,Cn1ccc(CN2CCC(c3ccccc3)CC2)cc1=O,20.97
13,COc1ccc(C2CCCCCN2S(N)(=O)=O)cc1 (stereo unspecified),-81.61
14,Cc1nc(N(C)C)nc(NCCc2ccccn2)c1C,-11.2
15,COCCC(=O)Nc1nc2c(OC)cc(F)cc2s1,-96.38
16,Cc1cc(SCC(N)=O)nc(-c2ccc(F)cc2)n1,0.2782
17,Cn1cccc1C(=O)N1CCn2nnc(COc3cccnc3)c2C1.O=C(O)C(F)(F)F,-3.271
18,CNS(=O)(=O)c1cccc(C(C)NCc2ccccc2OC)c1 (stereo unspecified),86.21
19,O=C(NCc1cc[nH]n1)N1CCN(c2ncccn2)CC1,-98.04
20,Cl.NC(Cc1nc(-c2ccccc2)no1)c1ccccc1 (stereo unspecified),-266.4
21,Cn1cc(C2CC(=O)NC23CCN(C(=O)C2CC=CC2)CC3)cn1 (stereo unspecified),-79.79
22,CC(C)NC(=O)N1CCN(C(=O)c2ccco2)CC2(CC(=O)N(C)C2)C1 (stereo unspecified),-8.212
23,CCCN(C)CC1CCN(c2ccc(Br)c(C)n2)C1 (stereo unspecified),72.9
24,COc1ccc(CNc2nc(N3CCOCC3)ns2)cc1,-61.76
25,CC(C)(C)c1ccc(C(=O)C2CCCN(C(=O)CNS(C)(=O)=O)C2)cc1 (stereo unspecified),-75.07
26,Cc1ccc(O)c(CNCC(C)c2nc3ccccc3o2)n1 (stereo unspecified),62.12

row,SMILES,Percent Effect [%]
1,CN(CCCOc1ccccc1Cl)C(=O)CN1CCCCCC1=O,-111.3
2,CC(C(=O)NN1CCOCC1)n1nc(C(F)(F)F)c(Cl)c1C1CC1 (stereo unspecified),-94.38
3,CC(CNC(=O)c1ccco1)N1CCc2sccc2C1 (stereo unspecified),-89.83
4,CCN(CC)S(=O)(=O)NC1CCN(c2ccc(OC)cc2)CC1,-62
5,COc1cc(NC(=O)c2cc(Cl)ccc2F)c(C(=O)N(C)C)cc1OC,-86.88
6,O=C(O)c1ccc(CNC(=O)C2CCN(Cc3ccco3)CC2)s1,-25.63
7,CN(C)CC1(O)CCN(S(=O)(=O)c2cccc(F)c2)C1 (stereo unspecified),65.12
8,COc1ccc([C@@H]2NC(=O)N[C@H]3OCCC[C@H]32)cc1,13.26
9,CCN1CCC(CNC(=O)c2cc(Cl)c[nH]2)CC1,-105.8
10,Cc1ncc(CNC(=O)CCc2ccccc2F)c(C2CCCN2C)n1 (stereo unspecified),-31.11
11,CCOc1cc(C(=O)n2cc(C)cn2)cc(OCC)c1OCC,-156.8
12,CC(C)C(=O)N1CCc2c(CN(C)Cc3ccco3)cncc2C1.Cl.Cl,-39.92
13,Cc1ccc2c(c1)OCCCC2NC1CCN(C)CC1 (stereo unspecified),47.45
14,CCC(=O)N(CCN(C)C)Cc1ccc(F)c(F)c1,39.58
15,CCN(CC)c1ncnc2c1CCN(c1ccc(C)nn1)CC2,-148.5
16,OCCNc1nc(Nc2ccccc2)c2nccnc2n1,-38.96
17,CCn1cc(S(=O)(=O)N2CCCC2c2ccc(C)o2)cn1 (stereo unspecified),-154.6
18,CCCNC(=O)c1cc2c(s1)CCN2C(=O)c1ccccc1,-140.9
19,CC(NCC1CCN(CCO)CC1)c1ccc(OC(F)(F)F)cc1 (stereo unspecified),93.49
20,CCN(CC1CCCN(CCc2cccc(OC)c2)C1)C(=O)CSC (stereo unspecified),19.02
21,COC[C@]1(O)CCN(Cc2c[nH]c(CC3CCCC3)n2)CC1(C)C,15.86
22,O=C(O)C(F)(F)F.O=C1[C@H]2CN(S(=O)(=O)c3ccccc3)C[C@H]2CN1Cc1cccnc1,0.7029
23,COc1coc(C(=O)Nc2nc(-c3ccccn3)cs2)cc1=O,19.28
